Rows were chosen to be rich in hits. Some 31% of all compounds tested hit in one or more screens of this group.
PLAP act: PLAP enzyme activators, biochemical, luminescence, HTS; Alkaline phosphatase, placental type (Homo sapiens), P05187; 96,000 tested, 1.2% active; AID 696, 2007; activation fold at 20 µM; purified PLAP enzyme, luminescent substrate read-out; hits give high values; in the data active = activation fold above about 2
CYP2C9 inh: blockers of cytochrome P450 2C9 activity – biochemical, luminescence, ADME assay, primary screen; P11712; CYP2C9 Supersomes, luciferin-H conversion; inhibition, % at 5 µM; 96,000 tested, 20% active; AID 777, 2007;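 active = blocking of liver enzyme CYP2C9 beyond about 50% at 5 µM, limit read from the data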
Target sequence (P11712 whole entry, looked up): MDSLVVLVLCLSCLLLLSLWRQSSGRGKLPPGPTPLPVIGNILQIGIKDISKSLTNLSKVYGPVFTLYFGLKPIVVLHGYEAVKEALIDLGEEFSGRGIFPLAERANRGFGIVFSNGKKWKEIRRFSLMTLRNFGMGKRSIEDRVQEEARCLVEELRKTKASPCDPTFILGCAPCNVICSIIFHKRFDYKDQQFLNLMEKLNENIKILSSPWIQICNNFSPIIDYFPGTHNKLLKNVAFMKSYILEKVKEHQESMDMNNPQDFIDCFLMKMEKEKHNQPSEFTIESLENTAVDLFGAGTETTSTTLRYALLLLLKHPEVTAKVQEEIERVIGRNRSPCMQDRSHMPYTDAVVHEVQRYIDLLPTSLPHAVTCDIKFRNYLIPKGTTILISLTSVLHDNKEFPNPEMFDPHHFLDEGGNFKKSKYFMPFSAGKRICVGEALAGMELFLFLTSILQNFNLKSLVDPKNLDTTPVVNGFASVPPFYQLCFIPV
CYP2C19 inhib: blockers of cytochrome P450 2C19 activity – biochemical, luminescence, ADME assay, primary screen. inhibition, % at 5 µM. P33261. 96,000 tested, 21% active. CYP2C19 Supersomes, luciferin-H EGE luminescence, 30 min;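 active = CYP2C19 inhibition above a set limit at 5 µM in the primary screen, cut at about 50% in these data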
CYP2C9 activ: human CYP2C9 activators, primary screen, biochemical, luminescence. Cytochrome P450 2C9 (Homo sapiens), P11712. 96,000 tested, 1.4% active. recombinant CYP2C9, luciferin-H conversion; hits give high values; factor 1 = untreated enzyme, 0 = blocked. activation factor at 5 µM;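 active = activation factor of 2 or more for CYP2C9 at a 5 µM dose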
CYP2C19 activ: human CYP2C19 activators, primary screen, biochemical, luminescence; 96,000 tested, under 10 active; recombinant CYP2C19, luciferin-H EGE luminescence; hits give high values; 0 = fully inhibited enzyme, 1 = untreated enzyme; Cytochrome P450 2C19 (Homo sapiens), P33261; AID 1025, 2008; activation factor at 5 µM;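 active = activation factor of at least 2 at 5 µM in the primary screen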
Large screens that a line does not name were inactive.

CCOc1ccc(S(=O)(=O)NCCC(=O)OC(C)C(=O)N2CCc3ccccc32)cc1 (stereo not drawn)	CYP2C19 inhib 50, CYP2C9 activ 2.1
COC(=O)CCN(C1CCCCC1)S(=O)(=O)c1ccc(S(=O)(=O)N2CCCCC2)cc1	none
O=C(Nc1ccc(N2CCN(C(=O)c3ccc(Cl)cc3)CC2)cc1)c1ccc(Br)o1	CYP2C9 inh 56.7
c1ccc(C2CC(c3cccs3)n3nnnc3N2)cc1 (stereo not drawn)	CYP2C9 inh 74, CYP2C19 inhib 83
COCCn1c(SCC(=O)Nc2cccc(OC)c2)nnc1-c1ccccc1	none
CC(C)NC(=O)CCNS(=O)(=O)c1ccc(Br)cc1	CYP2C19 inhib 50
CON1C(=O)CN(C(C)=O)C1c1ccc(Cl)cc1Cl (stereo not drawn)	CYP2C19 inhib 54
Cc1ccc(-n2nc3c(c2NC(=O)c2c(-c4ccccc4Cl)noc2C)CSC3)cc1	none
O=C(CSCc1c(Cl)cccc1Cl)NCC1CCCO1 (stereo not drawn)	none
CCc1cc2c(=O)c(-c3cscn3)coc2cc1O	none
COc1ccc(NC(=O)C2C(=O)NC3(C)CC2c2ccccc2O3)cc1 (stereo not drawn)	none
CC1CCCC(C)N1C(=O)CSc1nc2ccccc2s1 (stereo not drawn)	CYP2C9 inh 61, CYP2C19 inhib 86
CCCC(=O)Nc1sc2c(c1C#N)CCCC2	CYP2C9 inh 50
Cc1ccc(OC(=O)NC2CCS(=O)(=O)C2)cc1C (stereo not drawn)	none
COc1ccc(CNC(=O)C/C(C)=N/NC(=O)C(c2ccccc2)c2ccccc2)cc1	CYP2C9 inh 56
Cc1ccc(C(=O)Nc2oc(-c3ccccc3)cc2C#N)cc1	none
COc1ccc(-c2nnc(NC(=O)c3cc(Cl)ccc3Cl)o2)cc1	none
CCOC(=O)C(C(=O)Nc1cccc(C)c1)C1CCCCC1 (stereo not drawn)	CYP2C9 inh 55.1, CYP2C19 inhib 82.4
CNC(=O)C(=O)NCCc1ccc(Cl)cc1	none
O=C(c1ccc(F)cc1)N1CCN(C(=O)c2cccnc2)CC1	none
Cc1onc(-c2c(Cl)cccc2Cl)c1C(=O)Nn1cnnc1	none
COc1ccc2[nH]c3c(=O)n(CCCCC(=O)N4CCCC4)c(=S)[nH]c3c2c1	CYP2C9 inh 60
Cc1ccc2nc3sc(C(=O)N4CCCc5ccccc54)c(N)c3cc2c1	CYP2C9 inh 92, CYP2C19 inhib 87
COc1ccc(-c2ccc(C3C(C#N)=C(N)Oc4n[nH]c(C)c43)o2)cc1 (stereo not drawn)	none
COc1ccc(OC2C(=O)N(Cc3ccc(F)cc3)C2c2ccc(OC)c(OC)c2)cc1 (stereo not drawn)	CYP2C9 inh 60, CYP2C19 inhib 72
COc1ccc(/C=N\NC(=O)COc2ccccc2Cl)cc1Cn1nc(C)cc1C	none
CCN(CC)C(=O)CSc1nc2cc(OC)c(OC)cc2c(=O)n1Cc1ccc(Cl)cc1	none
Cc1c(C#N)c2ccccc2n1CC(=O)NCCc1c[nH]c2ccccc12	none
COc1ccc2[nH]c(=O)c(CN(C(=O)c3ccncc3)C(C)C)cc2c1	CYP2C9 inh 50
Cc1c(Cl)cccc1NC(=O)CN1CCC(C(O)(c2ccccc2)c2ccccc2)CC1	CYP2C9 inh 70
CCSc1nnc(C)n1-c1ccc(C(=O)O)cc1	none
c1ccc(N2CCN(c3ncccn3)CC2)cc1	none
Cc1ccc(O)c(NC(=O)c2cccc(S(=O)(=O)N3CCCCC3)c2)c1	CYP2C9 inh 52.7, CYP2C19 inhib 58.7
CCCNc1c(N)n(-c2ccccc2)c(=O)[nH]c1=O	none
COc1ccc2[nH]c(=O)c(C(c3nnnn3C3CCCC3)N(C)C3CCCCC3)cc2c1 (stereo not drawn)	none
CCOc1ccccc1C(=O)NC(CO)C(=O)O (stereo not drawn)	none
N#Cc1c(N2CCOCC2)nc(N2CCCCC2)c2c1CCN(C1CCCCC1)C2	PLAP act 2

Assay outcomes from PubChem.
